# Source: PubChem BioAssay AID1347423 (Functional Genomics Laboratory (NCATS/FGL), 2020)
# Hit rate of the full screen: of about 52,000 sequences, about 210 (0.4%) were called active.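 Rule for the calls: active = gene whose silencing raises cell survival under the drug, median off-target-corrected z-score across its silencing RNAs 2 or more; inactive = the rest.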 The sample as a whole holds a higher share of actives than the screen did.
# Test: Resistance to Poly (ADP-Ribose) Polymerase inhibitor: Gene Identification via Genome-wide siRNA Screen
# Conditions: mouse BRCA2 R2336H ES cells, olaparib, CellTiter-Glo viability; stronger effect = higher value
# Summary of the method: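 Mouse BRCA2 R2336H ES cells were reverse-transfected with siRNA (20 nM final), treated at 48 h with 500 nM olaparib, and read by CellTiter-Glo after 72 h. Scores: MAD-based z per siRNA, median per gene, seed off-target correction.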
row,Sequence,z-score
1,CCACACUGAGGACUAUAUUTT against Cstf1,0.623 (inactive)
2,CCAAUUCUCGAAUCAUUGCTT against Olfr561,-0.382 (inactive)
3,GGCCAAGCUGAUCAAUAUATT against Oprd1,-0.0592 (inactive)
4,GCAGCUCCAAAUCCUGUUCTT against Asb16,-1.78 (active)
5,CCCUGUACACACCUAAAAATT against D10Ertd438e,1.39 (inactive)
6,GGGAAAUGGCUCAUACUGGTT against 2210010C04Rik,-0.608 (inactive)
7,GCUGAAAAUACAAUCUCUGTT against Capn3,2.18 (inactive)
8,GGCCUCCCUACUUGAAGACTT against Crip3,1.71 (active)
9,GGUCUCCCUUCAGUAUGAGTT against Ela3b,2.47 (active)
10,GGUUUUCUUAAAAUAGGAGTT against Tat,3.69 (active)
11,GGUGCCUAAUGGAUAAGAATT against Thrap2,0.923 (inactive)
12,GGAGAUCGUGCAAUUCAUUTT against Rasl2-9,-0.53 (inactive)
13,GUUGGUAAAGGUCCUUGCCTT against D17Wsu155e,-1.02 (inactive)
14,GGAUUGAGCUACAAGAAUATT against E330016A19Rik,-0.0566 (inactive)
15,GCCUACAGAGUCUUAGUUATT against 2400003B06Rik,0.0277 (inactive)
16,GGAGAUGGAGAAGUAGAUUTT against Abcf2,0.0903 (inactive)
17,GGAUGAUACUUCAUUACACTT against Ankrd12,-0.613 (inactive)
18,CCCUUCCAACAAUUAUACUTT against Tmem27,1.04 (inactive)
19,CCAUGCAUCUAAGUCUCGATT against Trpm3,1.35 (inactive)
20,GGAGUUCAUUCUGAAUCAGTT against Etohi2,-0.817 (inactive)
21,GGCUCAACUGUGUUAAACATT against Tnfrsf4,0.801 (inactive)
22,CCUGAAUUACCUCAUAUAUTT against Stat5b,0.922 (inactive)
23,GGCGGUGAUCCAGGGUUUATT against Klc2,-0.0337 (inactive)
24,GGCAUCUUCAAAUGACAUATT against Cic,2.45 (active)
25,GGGAAAAAUAUCAGUUAUGTT against Khdrbs1,1.08 (active)
26,GGGAGAAGAAAUGGUUUAATT against B230315M08Rik,1.54 (active)
27,CGAUUAUGACCGAUAUAGATT against Fusip1,0.823 (inactive)

row,Sequence,z-score
1,GGCCGACAAGCGAUCAAAATT against AU040829,-0.237 (inactive)
2,AUGUGAUAGUGCCCAGCCUTT against Olfr884,1.48 (inactive)
3,GCACGAAGAACCACACAAGTT against 5830484A20Rik,-0.63 (inactive)
4,GGUGUGCAUCAAGCGACUGTT against Cacng6,1.29 (inactive)
5,GGAAUGUCCACAUUUUGUATT against Tigd5,0.00592 (inactive)
6,CCAACUUCAAAACUAUCGUTT against Trp53bp1,1.96 (active)
7,GCAAGUAUACACCUCUCAATT against Slc6a12,2.24 (active)
8,GCCAGUGAGGCUACUUUCATT against Myo18a,-0.423 (inactive)
9,GGUUGUUUAAACUCAGUUUTT against Slco4c1,-1.83 (inactive)
10,GGCACUCAGUAACUGCAUGTT against Gababrbp,-0.611 (inactive)
11,GGGAAAUCAGUUUUACAAATT against Chl1,2.76 (active)
12,GCACGUAGUAAGAUGUUACTT against Rqcd1,2.53 (active)
13,GGAAAGGACCACCUAAGUUTT against Pde6g,-2.22 (active)
14,CCUAUAUGCGCUAUUUGAATT against 4732465J09Rik,0.557 (inactive)
15,CCAAGGGAAGAUUCAAAUUTT against D930031B21Rik,-1.19 (inactive)
16,GGACAAGCUCCAAAACAACTT against Sfrs4,-1.45 (inactive)
17,CCUAGUUGAAAAUUGGGAATT against 0610025O11Rik,-0.794 (inactive)
18,GGACUUUGAAGAGGACAAUTT against Dhx38,-2.18 (inactive)
19,CCUGGCUAAUGACUAGCUCTT against D730046L02Rik,-0.501 (inactive)
20,GGCACCUAACGACUUCAACTT against Pygm,0.366 (inactive)
21,GGUGGUCUGGUUCAAGGAUTT against Mylk,-0.558 (inactive)
22,GGACUUCAUCAAAGUCUUATT against Cyp11a1,-1.45 (inactive)
23,GGAGCCGAGUACAACAUCATT against Galgt1,0.763 (inactive)
24,GCGGCAUAAGUCCAAGCACTT against Crk7,-1.76 (inactive)
25,GCUGUCUGAUUCUGAGGUGTT against Slc6a1,-0.947 (inactive)
26,GGAUGAACAGGAGAAAGUCTT against Irak2,0.0975 (inactive)
27,GGAAGAUUUUUCAAAGGAUTT against Itgb6,2.51 (active)

row,Sequence,z-score
1,GGGCUUCGAUGCUAUCAUCTT against 6430573F11Rik,0.734 (inactive)
2,CGUUUGCUCUAAAGCCAGGTT against BC004728,1.02 (inactive)
3,GGCCGAGUACAAACGUGGATT against AU019532,0.561 (inactive)
4,GGUACUGGAGAAAGUCAAGTT against Pik4cb,0.097 (inactive)
5,GGAGUACGUUGACAUCAUCTT against Timp4,-1.01 (inactive)
6,GGAUGUCCCACUGCUUUACTT against 5730466C23Rik,-0.562 (inactive)
7,GGGUUAUGUCUGUGGAGCUTT against Bcl2l2,1.54 (active)
8,GGCCUAUCUUCCCAGGAAATT against Mapk1,1.76 (active)
9,GGAUAAUGGUAUCUACUUCTT against Cd79b,-0.408 (inactive)
10,GGUCGGUGUUUUAUCUGCUTT against BC019537,-1.19 (inactive)
11,CCGUGCCAAUAGUUCUGCUTT against Dpp4,0.286 (inactive)
12,GGUGGAGUUUGUGCAGAAGTT against 2310026J01Rik,0.572 (inactive)
13,CGAUGAGAUGCGUAUUGAGTT against Card11,-0.977 (inactive)
14,CCUCUCCUACACUUCAAAATT against Cmya4,0.746 (inactive)
15,GGACAUAAAAAUACGCCAGTT against Hsf1,3.22 (inactive)
16,GGGCUACAGCAUGUAUGAGTT against BC057627,2.38 (active)
17,GCUUGUCUCACACAGCUCUTT against Olfr401,-0.379 (inactive)
18,GGAGGUUUUGAUGGACUGUTT against 2610528H13Rik,-0.424 (inactive)
19,GGAGAGCUGGAACAAUAGCTT against Bcl2l2,2.66 (active)
20,CCCACAAGGUUAAGAUAUATT against Col14a1,0.22 (inactive)
21,GGUUUUUUACACAACAUGCTT against 1110067D22Rik,0.0564 (inactive)
22,GGGUUUCUGUUAAUCCACATT against Hist1h3g,-1.25 (inactive)
23,GGAUUAAUUAAUACUUGGCTT against 3010033P07Rik,0.03 (inactive)
24,GCCACCUCAAUGAAAGGAGTT against Slc23a1,0.609 (inactive)
25,GCCAGAAUGGACUUGAGAATT against V1re6,-0.0714 (inactive)
26,GGGACUGUAAUGUUGACACTT against Olfr560,0.851 (inactive)
27,GGACAAAGAAGACUCCCGATT against Dpf2,0.386 (inactive)

row,Sequence,z-score
1,CGUAAAACUCUUAGGCAUGTT against Npm1,2.54 (active)
2,UUGUCCUGGUCUCCUAUGCTT against Olfr141,-1.98 (inactive)
3,CCAGUCCUACUUAGCAAAGTT against BC046404,1.34 (inactive)
4,CCAGUUACGUUAAAAGCUUTT against D1Bwg0491e,0.00475 (inactive)
5,GGUUCUGAAGAUGGAGGUUTT against Ttbk1,-1.25 (inactive)
6,GGAAAUCACCAGAGCUGAUTT against Atp6v0a2,1.56 (inactive)
7,CCAUGACAUUUCCUAAGUUTT against B130022O04Rik,-2.2 (inactive)
8,GGAAGAAGAGCUCUUUAAATT against Acate2,0.108 (inactive)
9,GGUCAUUUCAAGUGCUAAGTT against D7Ertd680e,1.01 (inactive)
10,GCUGUCCACUGCUUAAAUCTT against Isyna1,0.392 (inactive)
11,GGUGUUUAAAGAUUUCGUUTT against Dhrs2,0.996 (inactive)
12,GGACUUGUGGCUGAAAACCTT against Slc22a7,0.176 (inactive)
13,CCACCAUCAAAUAUAACUATT against 9930021J03Rik,0.126 (inactive)
14,CCGACAAAUAAAGGCUUUATT against Ddx52,-0.0103 (inactive)
15,CCACAAAGAAUGCAUUACUTT against BC022146,-1.42 (inactive)
16,CGAAGGGACCGAAGAAUCCTT against 5730538E15Rik,-0.602 (inactive)
17,GGCAAACAAAUGGUUUGUUTT against D430030K24Rik,2.76 (active)
18,GGCUGUACAGUCAUGCAAGTT against Adamts5,2.62 (active)
19,CGAUGAUUCCAAGUUUGGCTT against Pinx1,-0.772 (inactive)
20,CCAUCUGAUUUCUUUCCAGTT against MGC78233,-0.642 (inactive)
21,CCAGAACUUCCCAUUAAAATT against Alg8,-0.0137 (inactive)
22,CAAACCCAUGUUCUAAAUGTT against Oog3,0.339 (inactive)
23,GGCGCAUGUUUCCAGCAAUTT against Tbx18,1.87 (inactive)
24,GGAGACAGUAAUAGCUCAUTT against Trp53bp1,2.14 (active)
